The full list was thinned out, with hits kept by preference.
Cruzain noTriton – blocks cruzain activity in detergent-free assay. Potency, µM, hits mostly inhibitors. 2.3% of 200,000 active. P25779. purified cruzain, Z-FR-AMC fluorescence, no detergent; further: nearly all actives have a fitted effect of over 40% in size
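Purified cruzain at 1.5 nM, pre-incubated 15 min with compound at room temperature in 100 mM sodium acetate pH 5.5, 5 mM DTT, 0.00005% Triton X-100. Reaction started with 2 uM Z-FR-AMC; AMC fluorescence increase over 60 s gives rate.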
Cruzain inh Det – inhibitors of Trypanosoma cruzi cruzain with detergent; P25779; purified cruzain, Z-FR-AMC fluorescence, 0.01% Triton; Potency, µM, actives largely listed as inhibitors; 0.43% of 200,000 active; AID 1478; further: nearly all actives have a fitted effect of over 40% in size
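Z-FR-AMC hydrolysis (2 uM substrate) by cruzain (1.5 nM) monitored kinetically at ex 360/em 450 nm after 15 min room-temperature compound exposure; 0.01% Triton X-100, pH 5.5, 5 mM DTT.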
Giardia FBPA inh – inhibitors of Giardia lamblia fructose-1,6-bisphosphate aldolase; A8B2U2; purified Giardia FBPA; Potency, µM (titrated, usually from 59.6 µM), hits mostly inhibitors; 0.71% of 290,000 active; AID 2451; further: nearly all actives have a fitted effect of over 55% in size
Target sequence (A8B2U2 whole entry, looked up): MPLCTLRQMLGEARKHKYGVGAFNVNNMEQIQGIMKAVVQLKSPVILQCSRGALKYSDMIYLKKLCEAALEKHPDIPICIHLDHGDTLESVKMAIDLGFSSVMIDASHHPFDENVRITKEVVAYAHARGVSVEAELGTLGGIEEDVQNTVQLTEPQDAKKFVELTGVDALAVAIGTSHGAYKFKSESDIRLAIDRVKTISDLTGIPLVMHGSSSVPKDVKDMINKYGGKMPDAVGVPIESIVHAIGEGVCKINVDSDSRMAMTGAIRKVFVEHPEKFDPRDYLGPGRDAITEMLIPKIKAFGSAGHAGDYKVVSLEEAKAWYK
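Giardia FBPA (40 nM reagent) was preincubated 10 min at RT with compound (up to 57.5 uM final), then substrate plus GAPDH/TPI/NAD/arsenate coupling system with diaphorase/resazurin was added; resorufin fluorescence (525/598 nm) was read after 20 min.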
Each line names hits and unclear results; the compound was inactive in the other large screens; ! = a repeat was not active. The call rests on the fitted dose curve; in most records, active means well fitted curve in the direction sought with a large enough effect; inconclusive means small, poorly fitted or top-dose-only effect, or another doubt; inactive means no such curve, though single readings can be large; an effect the other way counts as inactive or inconclusive.

COc1ccc(-n2c(SCC(=O)Nc3sc4c(c3C#N)CCCC4)nnc2-c2ccccc2OC)cc1	Cruzain noTriton 25µM
CC(=O)[C@@H]1[C@@H]2C(=O)N(c3ccccc3F)C(=O)[C@@H]2[C@H]2c3ccccc3C=NN12	none (no result: Cruzain noTriton, Cruzain inh Det)
Cc1ccc(NC(=O)c2ccc(-c3ccccc3)s2)cc1	Cruzain noTriton 13µM (no result: Giardia FBPA inh)
COc1ccc(-n2ccnc(NCCc3ccc(S(N)(=O)=O)cc3)c2=O)cc1	none (no result: Giardia FBPA inh)
O=C(C1COc2ccccc2O1)N1CCn2c(nc3ccccc32)C1 (stereo not given)	Cruzain noTriton 13µM
CSc1nsc(/C=C/Nc2ccc(C)cc2)c1C#N	Cruzain noTriton 3.16µM
Cc1ccc(-c2nnc(Nc3ccc(C(=O)N(C)C)cc3)c3ccccc23)cc1S(=O)(=O)N(C)C	Cruzain noTriton inconclusive (no result: Giardia FBPA inh)
COc1ccc(OC)c(NC(=O)c2cccc(S(=O)(=O)N(Cc3ccccc3)c3ccccc3OC)c2)c1	Cruzain noTriton inconclusive
CC(C)(CCc1nc2ccccc2[nH]1)C(=O)O	none (no result: Giardia FBPA inh)
Cn1c(SCC(=O)Nc2ccccc2)nnc1-c1ccccc1	none (no result: Giardia FBPA inh)
COc1ccc(COc2cc(-c3cccc(OC)c3)nc3ccc(NC(=O)c4ccc(OC)cc4)cc23)cc1	Cruzain noTriton 7.9µM
COC(=O)C1=C(C)NC(C)=C(C(=O)OCCCN2CCC(c3ccccc3)(c3ccccc3)CC2)[C@H]1c1cccc([N+](=O)[O-])c1	none
CCS(=O)(=O)c1cccc(C(=O)Nc2ccc(-c3nc4ccccc4s3)c(O)c2)c1	none (no result: Giardia FBPA inh)
Cc1ccn2c(Nc3c(C)cccc3C)c(-c3ccc(Cl)s3)nc2c1	Cruzain noTriton 10µM (no result: Giardia FBPA inh)
CC(=O)NC1C(O)O[C@H](C(=O)O)[C@@H](O)[C@@H]1O (stereo not given in full)	none (no result: Cruzain noTriton, Cruzain inh Det)
CC(=O)c1sc2nc(-c3cccs3)ccc2c1N	none
O=C(CCN1C(=O)/C(=C\c2ccccc2Cl)SC1=S)N1CCN(c2ccccc2)CC1	Cruzain noTriton 16µM
C=C1C=CS(=O)(=O)N(C(C)C(=O)OC)C1 (stereo not given)	none (no result: Cruzain noTriton, Cruzain inh Det)
Cc1c2cc(O)c(=O)cc-2oc2cc(O)c(O)cc12	Cruzain noTriton inconclusive, Giardia FBPA inh 7.1µM
C=C(C)Cn1c(SCC)nc2ccccc2c1=O	none
O=C(NCC(c1cccnc1)N1CCN(Cc2ccccc2)CC1)C(=O)Nc1ccc(Cl)cc1 (stereo not given)	none (no result: Giardia FBPA inh)
CCc1ccc(NC(=O)N(Cc2ccco2)C(C)c2cccs2)cc1 (stereo not given)	none
C[C@@H]1CC2(OC(O)[C@]3(C)O[C@H]23)O[C@H]2C[C@@]3(C)[C@@H]4CC[C@H]5C(C)(C)C(O[C@@H]6OC[C@@H](O)[C@H](O)[C@H]6O)CC[C@@]56C[C@@]46CC[C@]3(C)[C@@H]12 (stereo not given in full)	Cruzain noTriton inconclusive (no result: Giardia FBPA inh)
C=Cc1ccc(Cn2c(C)c(CNCCc3ccc(OCC)cc3)c(C(=O)O)c2C)cc1	none (no result: Giardia FBPA inh)
OCCN1CCN(c2nc(NCc3ccco3)c3ccccc3n2)CC1	none
CS(=O)(=O)N(CC(=O)Nc1ccc2c(c1)OCCO2)Cc1ccccc1	none
Cc1nn(-c2ccccc2)c2sc(C(=O)Nc3cccc(Br)c3)cc12	Cruzain noTriton 20µM (no result: Giardia FBPA inh)
COc1cccc(C(=O)Oc2cc3c4c(c2)C(C)=CC(C)(C)N4C(=O)C3=O)c1	none
O=C(Nc1nc(=O)c2ccccc2s1)c1ccc(F)cc1	Cruzain noTriton inconclusive, Giardia FBPA inh inconclusive
CCc1nnc(NS(=O)(=O)c2ccc(NC(=S)NC(=O)/C=C/c3ccccc3)cc2)s1	Cruzain inh Det 25µM
COc1ccc(N2C(=O)CC(Nc3ccc(C)cc3)C2=O)cc1 (stereo not given)	Cruzain noTriton inconclusive
CCOc1ccccc1-c1nc(-c2ccc(NC(=O)Cc3ccc(OC)cc3)cc2)no1	Cruzain noTriton 7.9µM
O=C(Nc1ccccc1N1CCCCC1)c1ccc(Cl)c([N+](=O)[O-])c1	none (no result: Cruzain noTriton, Cruzain inh Det)
O=C1c2ccccc2C(=O)c2c(NC3CCCCC3)ccc(Nc3ccc(S(=O)(=O)O)cc3)c21	none (no result: Giardia FBPA inh)
CC(C)(C)NC(=O)CSc1nnc(NC(=O)c2ccccc2Cl)s1	none (no result: Cruzain noTriton, Cruzain inh Det)
C/C(=C\c1ccc(C(=O)O)cc1)c1ccc2c(c1)C(C)(C)CCC2(C)C	Cruzain noTriton 6.3µM!, Giardia FBPA inh inconclusive
CC1(C)OC(C(O)(c2cccc3c2oc2ccccc23)c2cccc3c2oc2ccccc23)C(C(O)(c2cccc3c2oc2ccccc23)c2cccc3c2oc2ccccc23)O1 (stereo not given)	none (no result: Cruzain noTriton, Cruzain inh Det)
CCOc1ccc(CCNC(=O)NCc2noc3ccc(C)cc23)cc1	none (no result: Giardia FBPA inh)
c1ccc(-c2ccc(N3CC4(CCNCC4)C3)cc2)cc1	Cruzain noTriton inconclusive
O=S(=O)(c1ccc(Br)cc1)c1nnn2c1nc(NCc1cccs1)c1sccc12	none (no result: Giardia FBPA inh)
CCOc1ccc2nc(N/C(N)=N/C(=S)Nc3cccc(C)c3)nc(C)c2c1	Cruzain noTriton 32µM
Cc1ccccc1-c1ccc(C(=O)NCc2ccccc2)o1	none
Nc1c(C(=O)Nc2ccc(F)c(F)c2)sc2nc(-c3ccncc3)ccc12	none (no result: Giardia FBPA inh)
Cc1ccc(-c2cc3nc(-c4ccc(Br)cc4)cc(N)n3n2)cc1	Cruzain noTriton 32µM
Nc1ccc(-c2ccc(Nc3cc(S(=O)(=O)O)c(N)c4c3C(=O)c3ccccc3C4=O)cc2)c(S(=O)(=O)O)c1	none (no result: Giardia FBPA inh)
c1cncc(-c2cncnc2NC2CCNCC2)c1	none

Bioassay records as filed in PubChem.
